# Test results as given in PubChem BioAssay (NCI).
# Compounds without any hit were thinned out: in the full panel of roughly 83,000, 20% have a hit.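 Cell lines were cultured in 96-well plates, exposed to a single compound concentration, and assessed for percent growth 48 hours later.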 A number with no mark means an inactive call. Activity calls are given as the source filed them. How the source made its calls: active means growth percent below 10; inactive means the rest.
# What was measured:
# Test in all cases: NCI-60 one-dose screen, 48 h (100 = growth as untreated, 0 = no growth, -100 = all killed)
# DU-145 prostate = conditions: 10 µM unless noted
# K-562 leukemia = conditions: 10 µM unless noted
# MALME-3M melanoma = conditions: 10 µM unless noted
# MDA-MB-231 breast = conditions: 10 µM unless noted
# RXF 393 renal = conditions: 10 µM unless noted
# SF-268 CNS = conditions: 10 µM unless noted
# SF-295 CNS = conditions: 10 µM unless noted
# SF-539 CNS = conditions: 10 µM unless noted
# UACC-257 melanoma = conditions: 10 µM unless noted
# M14 melanoma = conditions: 10 µM unless noted
# HCT-15 colon = conditions: 10 µM unless noted
# HT29 colon = conditions: 10 µM unless noted
# SNB-75 CNS = conditions: 10 µM unless noted
# SNB-19 CNS = conditions: 10 µM unless noted
# U251 CNS = conditions: 10 µM unless noted
# PC-3 prostate = conditions: 10 µM unless noted
# SK-MEL-5 melanoma = conditions: 10 µM unless noted
# UACC-62 melanoma = conditions: 10 µM unless noted
# LOX IMVI melanoma = conditions: 10 µM
# SK-MEL-28 melanoma = conditions: 10 µM unless noted
SMILES,growth (DU-145 prostate),growth (K-562 leukemia),growth (MALME-3M melanoma),growth (MDA-MB-231 breast),growth (RXF 393 renal),growth (SF-268 CNS),growth (SF-295 CNS),growth (SF-539 CNS),growth (UACC-257 melanoma),growth (M14 melanoma),growth (HCT-15 colon),growth (HT29 colon),growth (SNB-75 CNS),growth (SNB-19 CNS),growth (U251 CNS),growth (PC-3 prostate),growth (SK-MEL-5 melanoma),growth (UACC-62 melanoma),growth (LOX IMVI melanoma),growth (SK-MEL-28 melanoma)
OCC1OC(n2ccc3c2ncn2ncnc32)C(O)C1O (stereo not given),16.9%,18.4%,83.7%,40.9%,38.3%,47.4%,43.7%,34.3%,97.7%,51.3%,26.9%,14.2%,58.6%,50.3%,78.6%,14.6%,45.4%,61.2%,12.9%,92.5%
CC1(c2ccccc2)CO1 (stereo not given),111%,106%,118%,108%,120%,107%,110%,102%,102%,108%,102%,112%,89.9%,102%,97.6%,104%,105%,104%,103%,105%
CC(=O)c1ccc(C)cc1,114%,114%,90.8%,114%,97.6%,107%,109%,114%,92%,107%,113%,111%,90.1%,109%,108%,106%,105%,105%,108%,104%
CCOC(=O)c1c(C)[nH]c(C)c1C=O,114%,94.7%,108%,93%,114%,101%,103%,98.9%,69.4%,100%,107%,107%,94.2%,97.1%,88.2%,82.7%,101%,91.2%,97.9%,109%
NC(=O)OCCO,104%,82.9%,84.7%,109%,110%,97.7%,106%,108%,95.6%,94.6%,108%,99%,110%,108%,97.4%,98.5%,95.4%,100%,94.6%,113%
Cc1ccc(S(N)(=O)=O)cc1Cl,120%,92.3%,116%,98%,125%,108%,113%,106%,109%,105%,104%,104%,91.8%,107%,103%,99.3%,103%,105%,114%,108%
CCNCC(C)(C)O,118%,111%,100%,94.9%,117%,119%,103%,102%,98.7%,95.5%,104%,109%,79.4%,102%,104%,91.5%,97.3%,102%,101%,101%
Cc1ccc(NC(=O)c2ccccc2Cl)cc1,112%,99.6%,123%,118%,108%,109%,108%,107%,131%,114%,95.3%,107%,95.3%,99%,118%,89.6%,107%,98.6%,101%,108%
CCC1CCC(C)NC1 (stereo not given),107%,102%,102%,120%,107%,102%,92.1%,99.7%,96%,95.2%,91.5%,104%,88.6%,100%,95.7%,94.2%,98.9%,99.3%,95.9%,102%
Cc1ccc([N+](=O)[O-])c(C)n1,114%,114%,100%,117%,128%,98.6%,97.7%,89.5%,98.1%,110%,97.9%,108%,77.8%,105%,102%,89.7%,114%,107%,103%,99.6%
CN(C)c1ccc2nc3ccc(=[N+](C)C)cc-3oc2c1,59%,16.9%,-21.8% (active),-14.6% (active),89.6%,-17.5% (active),50.3%,7.14% (active),-30.1% (active),3.87% (active),33.3%,33.2%,71.3%,14.2%,-29.1% (active),11.4%,23.5%,39.5%,12.2%,66.6%
CCOS(=O)(=O)c1ccc([N+](=O)[O-])cc1,108%,99.2%,113%,106%,120%,103%,101%,102%,94.5%,105%,110%,94%,87%,101%,99.2%,97.9%,102%,101%,97.7%,107%
ClCC(Cl)[C@@H]1CC2C=CC1C2 (stereo not given in full),113%,105%,102%,96.8%,105%,108%,91.3%,110%,105%,112%,109%,107%,93.6%,104%,99.5%,102%,99.1%,98.7%,97.7%,106%
COc1nc(Nc2cccc(C(F)(F)F)c2)nc(OC)n1,105%,87%,116%,90.7%,102%,98.4%,88.4%,98%,121%,113%,103%,96.1%,84.3%,101%,89.4%,98.7%,94%,103%,107%,109%
CC(C)OCC(CCl)OC(=O)Nc1ccccc1 (stereo not given),106%,103%,92.7%,94.8%,113%,101%,108%,98.1%,102%,107%,108%,102%,92.2%,105%,97.2%,98.8%,101%,101%,97%,111%
O=C(OCC1CCCO1)c1ccc([N+](=O)[O-])cc1 (stereo not given),113%,111%,106%,106%,102%,106%,102%,102%,85.5%,101%,104%,108%,85.8%,102%,91.7%,88.4%,104%,99.8%,104%,108%
Nc1ncnc(Nc2ccc(C(F)(F)F)cc2)n1,107%,98.9%,105%,102%,113%,101%,101%,107%,95.5%,103%,103%,103%,87.5%,98.8%,94.2%,89.6%,99.6%,89.1%,100%,104%

SMILES,growth (DU-145 prostate),growth (K-562 leukemia),growth (MALME-3M melanoma),growth (MDA-MB-231 breast),growth (RXF 393 renal),growth (SF-268 CNS),growth (SF-295 CNS),growth (SF-539 CNS),growth (UACC-257 melanoma),growth (M14 melanoma),growth (HCT-15 colon),growth (HT29 colon),growth (SNB-75 CNS),growth (SNB-19 CNS),growth (U251 CNS),growth (PC-3 prostate),growth (SK-MEL-5 melanoma),growth (UACC-62 melanoma),growth (LOX IMVI melanoma),growth (SK-MEL-28 melanoma)
Cc1cc(C)cc(OCC(=O)O)c1,111%,93.3%,92.3%,106%,135%,114%,96.5%,96.2%,100%,102%,94.4%,119%,94.8%,97.1%,103%,104%,110%,98.5%,98.7%,107%
N#CCCN1C(=O)CCC1C(=O)O (stereo not given),114%,96.8%,114%,129%,115%,97.3%,101%,104%,93.4%,104%,97.8%,89.8%,103%,101%,101%,90.9%,110%,105%,120%,124%
COC(=O)Cc1cc(COC(C)=O)ccc1C,116%,108%,110%,125%,107%,113%,121%,111%,108%,106%,106%,96.6%,97.8%,113%,109%,92.6%,110%,104%,108%,113%
CC1(C)CCC(C)(C)NC(=S)N1,107%,103%,97.3%,111%,112%,105%,102%,105%,113%,98.9%,98.7%,107%,105%,102%,104%,100%,105%,105%,96.1%,109%
C/C(Cc1ccccc1)=N\O,109%,88.6%,110%,113%,112%,101%,117%,108%,107%,105%,96.9%,101%,115%,108%,104%,88.4%,99.4%,106%,119%,111%
CC(=O)/C(C)=N\OC(=O)Nc1ccccc1,104%,98.4%,104%,99.3%,125%,101%,101%,95.3%,98.7%,101%,103%,99.4%,82.7%,98%,93%,97.5%,99.1%,107%,94.6%,112%
CCCCOC(=O)c1ccc(NC(=O)CCl)cc1,78.3%,5.65% (active),-67.5% (active),7.83% (active),89.5%,35.7%,90%,69.9%,75.5%,51.2%,14.9%,12.8%,68.9%,62.6%,4.55% (active),51.7%,58.7%,52.9%,-43.4% (active),102%
CCOC(=O)C1(N)CCCCC1,112%,116%,100%,102%,121%,102%,95.4%,96.9%,107%,93.8%,112%,104%,91.8%,96.5%,99.1%,96.6%,106%,105%,102%,165%
CC(=O)Nc1ccc(C(=O)c2ccc(S(=O)(=O)Nc3ccccc3)cc2)cc1,117%,112%,99.5%,88.1%,100%,104%,109%,94.7%,69.6%,91.8%,104%,96.7%,78.1%,80.3%,91.9%,87.2%,89.8%,83.1%,91.6%,114%
Nc1cccc2cccc(O)c12,99.1%,89.5%,75.2%,65.7%,90.6%,96.1%,93.8%,109%,100%,96.7%,83%,107%,78.5%,98.7%,70.5%,69.6%,86.9%,86.4%,85.1%,111%
CCOC(=O)C(C#N)=C1CCN(C)CC1,123%,116%,124%,119%,115%,102%,103%,105%,93.9%,105%,99.5%,113%,102%,101%,104%,87.7%,111%,103%,109%,134%
Cc1ccc(C)c(CN(C)C)c1O,108%,119%,94.8%,109%,107%,104%,97.8%,96.5%,105%,105%,121%,115%,84.2%,122%,99.6%,102%,107%,117%,98.9%,102%
O=C(O)Cc1ccc(Cl)cc1,107%,53.6%,102%,102%,125%,105%,97.5%,99.4%,111%,93.1%,112%,107%,102%,108%,104%,85.7%,114%,110%,103%,132%
Cc1c(Cl)cccc1NC(=S)NC(=O)c1ccccc1,111%,79.7%,89.4%,90.2%,85.5%,109%,85.1%,100%,88.9%,115%,92.6%,90.3%,90.5%,107%,84.9%,89.2%,90.1%,92.7%,99.3%,102%
Clc1ccc(/C=C/c2ccccn2)cc1,109%,107%,108%,98.9%,116%,91.3%,100%,94.2%,103%,101%,89.5%,111%,72.5%,96.3%,81.1%,81.4%,101%,106%,98.6%,99%
c1ccc(Nc2ccccn2)nc1,120%,90.5%,83.4%,97.1%,97.9%,102%,99.3%,94.6%,95.3%,99.9%,95.7%,100%,82.3%,97.5%,91.8%,95.9%,103%,94.1%,95.7%,118%
NC(=S)N/N=C/c1ccc(Cl)cc1,120%,92.8%,109%,111%,97.4%,109%,97.4%,106%,91.7%,108%,103%,108%,103%,107%,99.7%,99.6%,99.1%,109%,99.1%,107%
